# PubChem BioAssay
# Unmarked numbers belong to inactive results. For some assays here: Results with a measured potency or affinity are listed apart. The source made the active and inactive calls. Unless noted, the rule behind the calls is not given here.
# What was measured:
# [1] = antimalarial activity against Dd2 strain (AID 2302;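 active = growth inhibition above 50% at the single 2 µM test dose, taken to imply half-maximal potency below 2 µM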;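 note: 0% = DMSO untreated growth and 100% = chloroquine plus artemisinin killed control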); conditions: P. falciparum Dd2 in RBCs, LDH growth readout, 72 h; at 2 µM; stronger effect = higher value
# [2] = human hepatoma cell viability loss – ATP luminescence, cytotoxicity control for P. falciparum antimalarial project, primary screen (AID 2303;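 active = inhibition above 50%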;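 note: 0% = DMSO wells and 100% = digitonin-killed cells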); conditions: HepG2 viability, 24-48 h, at 10 µM, stronger effect = higher value
# [3] = biological target: L-lactate dehydrogenase (Plasmodium falciparum (isolate CDC / Honduras)) (UniProt Q27743); assay: PfLDH activity inhibition – cell lysate, 3D7 strain, counter-screen for P. falciparum growth inhibition project (AID 2304);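 note: 0% = vehicle and 100% = reference inhibitor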; conditions: P. falciparum 3D7 crude extract, LDH APAD/NBT absorbance; at 2 µM; stronger effect = higher value
# [4] = inhibition of 3D7 malaria parasite growth – strain 3D7 (AID 2306);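 note: 0% = DMSO wells and 100% = chloroquine plus artemisinin control wells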; conditions: P. falciparum 3D7 erythrocytic growth, LDH absorbance, 72 h; at 2 µM; stronger effect = higher value
# [5] = biological target: Calcium-dependent protein kinase 1 (Plasmodium falciparum (isolate 3D7)) (UniProt P62344); assay: PfCDPK1 kinase inhibitors, biochemical, TCAMS library (AID 1159585; cut-off not given, nearly all actives have IC50 up to about 0.98 µM;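 note: inhibitors leave more ATP so luminescence rises with inhibition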); conditions: recombinant PfCDPK1, Kinase-Glo ATP depletion luminescence
# [6] = biological target: Plasmodium falciparum protein kinase 6 (PK6, PF3D7_1337100) (UniProt Q8IDW1); assay: PfPK6 kinase inhibitors, biochemical, TCAMS library (AID 1159586); conditions: recombinant PfPK6, Kinase-Glo ATP depletion luminescence
# [7] = biological target: Protein kinase 7 (PK7), Plasmodium falciparum 3D7 (PF3D7_0213400) (UniProt Q7YTF7); assay: inhibition of Plasmodium PK7 catalytic activity – biochemical, TCAMS antimalarial set, Kinase-Glo luminescence (AID 1159587); conditions: recombinant PfPK7, Kinase-Glo ATP depletion luminescence
# [8] = biological target: Calcium-dependent protein kinase 4 (Plasmodium falciparum (isolate 3D7)) (UniProt Q8IBS5); assay: PfCDPK4 kinase inhibitors, biochemical, TCAMS library (AID 1159588; cut-off not given, nearly all actives have IC50 up to about 0.91 µM); conditions: recombinant PfCDPK4, Kinase-Glo ATP depletion luminescence
# Sequence of Calcium-dependent protein kinase 4 (Plasmodium falciparum (isolate 3D7)) (Q8IBS5 whole entry, looked up): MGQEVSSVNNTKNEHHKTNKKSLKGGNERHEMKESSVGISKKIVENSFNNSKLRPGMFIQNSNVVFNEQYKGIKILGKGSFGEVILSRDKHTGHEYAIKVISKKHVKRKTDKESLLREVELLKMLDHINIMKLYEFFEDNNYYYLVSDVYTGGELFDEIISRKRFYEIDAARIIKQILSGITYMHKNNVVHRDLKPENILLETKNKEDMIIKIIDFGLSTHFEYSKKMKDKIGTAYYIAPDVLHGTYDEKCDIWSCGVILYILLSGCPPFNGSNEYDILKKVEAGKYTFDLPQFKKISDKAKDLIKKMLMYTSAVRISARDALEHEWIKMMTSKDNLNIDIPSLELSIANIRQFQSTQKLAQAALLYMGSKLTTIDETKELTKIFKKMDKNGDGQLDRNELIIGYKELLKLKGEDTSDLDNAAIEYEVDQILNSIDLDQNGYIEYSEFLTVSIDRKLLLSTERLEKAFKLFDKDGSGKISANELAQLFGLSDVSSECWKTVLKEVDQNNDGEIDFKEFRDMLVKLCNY
# Sequence of Plasmodium falciparum protein kinase 6 (PK6, PF3D7_1337100) (Q8IDW1 1-305): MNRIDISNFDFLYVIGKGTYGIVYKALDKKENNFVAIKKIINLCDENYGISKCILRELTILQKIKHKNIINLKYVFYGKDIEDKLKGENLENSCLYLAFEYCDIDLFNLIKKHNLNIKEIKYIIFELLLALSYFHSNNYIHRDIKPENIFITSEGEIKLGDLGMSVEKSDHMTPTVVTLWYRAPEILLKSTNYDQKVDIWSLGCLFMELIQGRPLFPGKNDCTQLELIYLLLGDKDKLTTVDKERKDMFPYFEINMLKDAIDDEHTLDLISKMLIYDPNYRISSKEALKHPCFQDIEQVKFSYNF
# Sequence of L-lactate dehydrogenase (Plasmodium falciparum (isolate CDC / Honduras)) (Q27743 whole entry, looked up): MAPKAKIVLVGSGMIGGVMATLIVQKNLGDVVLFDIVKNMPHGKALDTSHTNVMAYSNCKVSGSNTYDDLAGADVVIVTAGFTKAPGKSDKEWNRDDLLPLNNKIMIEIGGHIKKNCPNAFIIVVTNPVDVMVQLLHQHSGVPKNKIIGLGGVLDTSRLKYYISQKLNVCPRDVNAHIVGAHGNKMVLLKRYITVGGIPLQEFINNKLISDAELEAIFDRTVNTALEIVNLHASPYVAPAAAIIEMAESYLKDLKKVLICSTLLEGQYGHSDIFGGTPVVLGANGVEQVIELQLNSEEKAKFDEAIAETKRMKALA
# Sequence of Calcium-dependent protein kinase 1 (Plasmodium falciparum (isolate 3D7)) (P62344 whole entry, looked up): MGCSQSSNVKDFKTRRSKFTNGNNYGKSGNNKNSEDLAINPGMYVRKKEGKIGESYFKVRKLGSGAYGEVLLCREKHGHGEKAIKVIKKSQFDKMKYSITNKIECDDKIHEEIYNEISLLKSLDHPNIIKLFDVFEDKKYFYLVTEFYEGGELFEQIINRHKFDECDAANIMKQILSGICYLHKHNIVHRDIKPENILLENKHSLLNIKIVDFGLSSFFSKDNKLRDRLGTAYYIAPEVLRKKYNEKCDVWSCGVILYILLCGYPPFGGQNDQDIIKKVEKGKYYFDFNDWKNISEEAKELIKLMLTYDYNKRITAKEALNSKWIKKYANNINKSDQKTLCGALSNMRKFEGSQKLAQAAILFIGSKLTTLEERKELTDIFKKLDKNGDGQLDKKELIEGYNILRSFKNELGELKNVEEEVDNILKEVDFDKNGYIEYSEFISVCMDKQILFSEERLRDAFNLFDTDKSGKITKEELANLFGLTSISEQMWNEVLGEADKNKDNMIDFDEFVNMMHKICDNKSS
# Sequence of Protein kinase 7 (PK7), Plasmodium falciparum 3D7 (PF3D7_0213400) (Q7YTF7 1-343): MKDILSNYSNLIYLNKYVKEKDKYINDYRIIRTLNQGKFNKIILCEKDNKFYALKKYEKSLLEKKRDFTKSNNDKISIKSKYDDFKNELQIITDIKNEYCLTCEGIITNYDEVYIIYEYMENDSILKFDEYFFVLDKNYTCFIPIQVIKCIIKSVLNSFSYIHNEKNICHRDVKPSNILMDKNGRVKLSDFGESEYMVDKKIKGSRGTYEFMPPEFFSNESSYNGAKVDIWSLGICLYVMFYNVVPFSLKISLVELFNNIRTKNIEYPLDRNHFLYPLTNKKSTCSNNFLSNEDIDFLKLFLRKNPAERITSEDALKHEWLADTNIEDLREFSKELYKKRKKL
Compound,growth inhibition [1],inhibition [2],inhibition [3] [%],growth inhibition [4],outcome [5],outcome [6],outcome [7],outcome [8]
Fc1ccc2nc(Nc3nc(-c4ccccn4)cs3)sc2c1,100% (active),42%,3,102% (active),inactive,inactive,inactive,inactive
CC(C)CCn1c(Sc2ccc(C#N)c([N+](=O)[O-])c2)nnc1-c1ccc(N(C)C)cc1,96% (active),11%,3,97% (active),inactive,inactive,inactive,inactive
Cc1cc(N2CCCC2)nc(Nc2ccc(NC(=O)C(C)Oc3ccccc3)cc2)n1 (stereo not given),58% (active),42%,-1,101% (active),inactive,inactive,inactive,inactive
COc1ccc(-c2ccc(NC(=O)c3ccc(F)cc3)cc2)cc1CNC(C)C,28%,24%,2,97% (active),inactive,inactive,inactive,inactive
CCCC(CNCc1cccc(C)c1)CNc1cc(=O)c2ccccc2[nH]1 (stereo not given),89% (active),-2%,-7,99% (active),inactive,inactive,inactive,inactive
Cc1[nH]c(C)c(-c2ccc(-c3cccc(C(F)(F)F)c3)nc2)c(=O)c1Br,96% (active),28%,-4,97% (active),inactive,inactive,inactive,inactive
Cc1cccc2[nH]c(-c3cccc(-c4cccc(CN5CCCC5CN)c4)c3)nc12 (stereo not given),72% (active),15%,6,101% (active),inactive,inactive,inactive,inactive
COc1ccccc1N1CCN(c2cccc(F)c2C#N)CC1,59% (active),-2%,-2,85% (active),inactive,inactive,inactive,inactive
COc1cccc(-c2ccc3c(-c4ccc(F)cc4)cnc(N)c3c2)c1,70% (active),27%,-2,100% (active),inactive,inactive,inactive,inactive
CCN(CC)CCN(Cc1ccc(-c2ccc(C(F)(F)F)cc2)cc1)C(=O)CN1C(CCc2cccc(F)c2F)=NS(=O)(=O)c2ccccc21,49%,36%,-1,101% (active),inactive,inactive,inactive,inactive
Cc1cc(N2CCCCC2)nc2ccc(NC(=O)c3cccc([N+](=O)[O-])c3)cc12,99% (active),9%,2,95% (active),inactive,inactive,inactive,inactive
COc1cccc(NC(=O)c2nc(N3CCN(c4ccncc4)CC3)ccc2Cl)c1,65% (active),14%,1,97% (active),inactive,inactive,inactive,inactive
CN(C)C(=O)c1ccc(CN(Cc2ccc3c(c2)OCCO3)Cc2ccc3c(c2)OCO3)cc1,95% (active),-10%,3,89% (active),inactive,inactive,inactive,inactive
O=C(Nc1cccc(C(F)(F)F)c1)c1cccc(S(=O)(=O)NCC2CCCN2CC2CCCCC2)c1 (stereo not given),2%,6%,0,97% (active),inactive,inactive,inactive,inactive
COc1ccc2ncc(F)c(CCN3CCC(NCc4cc(Br)c5c(c4)OCCO5)CC3)c2n1,94% (active),26%,-2,100% (active),inactive,inactive,inactive,inactive
COc1cccc(CNC[C@@H](O)[C@H](Cc2ccccc2)NC(=O)c2cc(C3CCCC3)cc(N3CCCCS3(=O)=O)c2)c1,83% (active),7%,4,96% (active),inactive,inactive,inactive,inactive
Cc1cc(C(=O)CN2C(=O)NC3(CCOc4ccccc43)C2=O)c(C)n1Cc1ccco1 (stereo not given),42%,13%,5,93% (active),inactive,inactive,inactive,inactive
COc1cc2nc(NCCc3ccccc3)nc(NCc3cnn(C)c3C)c2cc1OC,94% (active),13%,0,99% (active),inactive,inactive,inactive,inactive
Cc1[nH]c(C)c(-c2ccc(OCc3cc(C(F)(F)F)cc(C(F)(F)F)c3)nc2)c(=O)c1Cl,96% (active),19%,-1,98% (active),inactive,inactive,inactive,inactive
CC1CCN(CC[C@H]2CCCN2S(=O)(=O)c2cccc(NC(=O)c3cc4ccccc4s3)c2)CC1,41%,28%,2,97% (active),inactive,inactive,inactive,inactive

Compound,growth inhibition [1],inhibition [2],inhibition [3] [%],growth inhibition [4],outcome [5],outcome [6],outcome [7],outcome [8]
Cc1nn(-c2cccc(Cl)c2)c2c1C(C(=O)c1ccc3c(c1)OCO3)CC(=O)N2 (stereo not given),95% (active),5%,-5,98% (active),inactive,inactive,inactive,inactive
OCC1CCN(Cc2cccc(C#Cc3cc4ncnc(Nc5ccc(OCc6cccc(F)c6)c(Cl)c5)c4s3)n2)CC1,95% (active),41%,1,99% (active),inactive,inactive,inactive,inactive
CC(C)CN(Cc1c(O)ccc2[nH]c(-c3ccc(F)cc3F)nc12)CC(C)C,92% (active),11%,-2,98% (active),inactive,inactive,inactive,inactive
CN(C)CCOc1cc(NC(=O)c2ccc(-c3ccc(Cl)cc3Cl)cc2)ccc1-c1ccccc1,26%,45%,-4,98% (active),inactive,inactive,inactive,inactive
COc1ccc2nccc([C@@H](O)CN3CCC(NCc4nc5ccccc5s4)CC3)c2c1,5%,8%,-3,93% (active),inactive,inactive,inactive,inactive
Nc1nccc2ccc(-c3ccnc(NCc4cccnc4)n3)cc12,95% (active),11%,-3,101% (active),inactive,inactive,inactive,inactive
NC1CCN(c2nc(NCCCc3ccc(O)cc3)nc(NCc3ccccc3-c3ccccc3)n2)CC1,45%,11%,4,102% (active),inactive,inactive,inactive,inactive
CS(=O)(=O)N(c1cccc(F)c1)c1cc(C(=O)N[C@@H](Cc2ccccc2)[C@H](O)CNCc2cccc(C(F)(F)F)c2)cc(N2CCCC2=O)c1,92% (active),14%,1,98% (active),inactive,inactive,inactive,inactive
CCC1CN2CCc3cc(OC)c(OC)cc3C2CC1CC1NCCc2cc(OC)c(OC)cc21 (stereo not given),98% (active),42%,-3,103% (active),inactive,inactive,inactive,inactive
COc1cc2nc(N3CCN(c4cc(C)ccc4C)CC3)nc(N)c2cc1OC,12%,66% (active),5,98% (active),inactive,inactive,inactive,inactive
FC(F)(F)c1ccc(CSc2ccc3nnc(-c4ccccn4)n3n2)cc1,54% (active),-2%,-1,95% (active),inactive,inactive,inactive,inactive
CC(C)C[C@@H](NC(=O)NC1CCC(CCN2[C@@H]3CC[C@H]2CC(OC(=O)C(CO)c2ccccc2)C3)CC1)C(O)(c1ccccc1)c1ccccc1 (stereo not given in full),71% (active),21%,-6,95% (active),inactive,inactive,inactive,inactive
COc1ccc2nccc([C@@H](O)CN3CCC(NC(=O)[C@@H]4Cc5ccccc5CN4C(=O)OC(C)(C)C)CC3)c2c1,61% (active),15%,4,92% (active),inactive,inactive,inactive,inactive
CCCN(CC1CC1)c1ncc(-c2ccccc2CNCc2ccccc2O)cn1,98% (active),4%,-4,100% (active),inactive,inactive,inactive,inactive
COc1cccc(-c2cc(C(=O)Nc3cc(Oc4ccc(O)cc4)cc([N+](=O)[O-])c3)on2)c1,30%,16%,7,89% (active),inactive,inactive,inactive,inactive
COc1ccc(CCN(C)CCCOc2ccc(NC(=O)COc3cccc4sc5ccccc5c(=O)c34)cc2)cc1OC,90% (active),99% (active),1,94% (active),inactive,inactive,inactive,inactive
O=C(Cc1cccc(O)c1)NCC(Cc1ccc(O)cc1)c1ccccc1 (stereo not given),97% (active),-1%,3,91% (active),inactive,inactive,inactive,inactive
O=[N+]([O-])c1ccccc1C=NNc1ccnc2cc(Cl)ccc12,89% (active),-5%,3,101% (active),inactive,inactive,inactive,inactive
Cc1[nH]c2ccccc2c(=O)c1-c1ccc(Cl)cc1,91% (active),-1%,2,93% (active),inactive,inactive,inactive,inactive
O=C(NCCOc1ccccc1)[C@H](Cc1ccccc1)Nc1ccnc(NCC2CCCCC2)n1,73% (active),80% (active),5,96% (active),inactive,inactive,inactive,inactive
